Activity calls are given as the source filed them.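 How the source made its calls, unless noted: active means inhibition of the reporter signal at or above 50%; inactive means inhibition below 50%.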
Key:
[1] = inhibitors of TNFa-induced NFkB p65 translocation, primary screen, imaging, HUVEC, MLSMR starter and 10KST1 sets (AID 438;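 active means inhibition above 20% together with a positive visual image hit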;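 further: compound added about 3h40 before a 20 min TNFalpha stimulation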;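 on inhibition: signal is the nuclear over cytoplasmic p65 intensity ratio per well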); conditions: HUVEC TNFa-induced p65 nuclear translocation; cell count: measured here: nuclei count (cytotoxicity indicator), at 2.08 µM; inhibition: at 2 µM, stronger effect = higher value, 0% TNFa-plus-vehicle, 100% no-TNFa wells
[2] = inhibitors of mutant huntingtin aggregation, primary screen, imaging, exon1htt(103Q)mCFP cells, high-content imaging (AID 483;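 active means visual image review flags a hit and inhibition of aggregation exceeds 20%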;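 further: compound exposure lasted 3 days before fixation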;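 on nuclei count: percent of the per-plate median nuclei count of sample wells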); conditions: exon1htt(103Q)mCFP cell line, aggregate imaging, at 2 µM; inhibition of aggregation: stronger effect = higher value; nuclei count: measured here: cell count, toxicity
[3] = inhibitors of E-selectin induction by TNFa, primary screen, imaging, HUVEC, immunofluorescence, MLSMR starter and 10KST1 sets (AID 487;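 active means visually confirmed hit in the image check and inhibition above 20%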;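 on inhibition: signal is fraction of cell area covered by stained E-selectin grains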;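 on nuclei count: 100% = median nuclei count of all wells on the same plate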); conditions: HUVEC TNFalpha-induced E-selectin immunofluorescence imaging, at 2 µM; inhibition: stronger effect = higher value; nuclei count: measured here: cell number, toxicity
[4] = target: Voltage-gated potassium channel subunit beta-2 (Rattus norvegicus) (UniProt P62483); assay: KvBeta enzyme negative modulators, primary screen, biochemical, NADPH fluorescence (AID 622;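 active means fluorescence slope higher than the sample average by over 3 SD, cut at about -0.22 in these data, passing the limit was not always enough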;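 further: slope of raw intensity against log time taken from 70 to 1610 s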); conditions: recombinant KvBeta, 4-cyanobenzaldehyde reduction, at 10 µM, stronger effect = higher value
[5] = target: Voltage-gated potassium channel subunit beta-2 (Rattus norvegicus) (UniProt P62483); assay: KvBeta positive modulators, primary screen, biochemical, NADPH fluorescence (AID 623;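 active means NADPH fluorescence slope more negative than the mean of all samples by about 3 SD, 99.7% confidence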;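 further: fluorescence intensity change per second fitted from 20 to 320 s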); conditions: Recombinant KvBeta, NADPH fluorescence decrease slope, 10 min; at 10 µM; stronger effect = lower value
[6] = target: Alpha-2C adrenergic receptor (Homo sapiens) (UniProt P18825); assay: modulators of alpha2C/GIRK thallium flux, primary screen, cell-based, HEK293 alpha2C/GIRK1/2 (AID 624;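 active means fluorescence slope after compound addition differing from the mean of all screened samples at 99.7% confidence, in either direction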;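 further: slope of fluorescence ratio to pre-addition baseline per second over 15 to 24 s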); conditions: thallium flux BTC fluorescence, at 10 µM, actives lie on both sides
[7] = inhibitors of Sendai virus-induced IRF3 signaling, primary screen, TLR/RLR signaling modifier project, cell-based, Sendai virus stimulus, luciferase, 10K MLSCN set (AID 602276;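 active means inhibition at or above 50% at 10 µM; inactive means inhibition below 50%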;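 further: firefly luciferase from ISG56 promoter only with Renilla not read in this screen; 0% = Sendai virus plus DMSO and 100% = medium plus DMSO without virus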); conditions: HEK293 RL24 IRF3 luciferase reporter, at 10 µM, stronger effect = higher value
[8] = inhibitors of poly I:C-induced TLR3 signaling, primary screen, cell-based, poly I:C stimulus, luciferase, 10K MLSCN set (AID 602277); conditions: HEK293-TLR3 RL24 IRF3 luciferase reporter, at 10 µM, stronger effect = higher value

Sequence of Voltage-gated potassium channel subunit beta-2 (Rattus norvegicus) (P62483 whole entry, looked up): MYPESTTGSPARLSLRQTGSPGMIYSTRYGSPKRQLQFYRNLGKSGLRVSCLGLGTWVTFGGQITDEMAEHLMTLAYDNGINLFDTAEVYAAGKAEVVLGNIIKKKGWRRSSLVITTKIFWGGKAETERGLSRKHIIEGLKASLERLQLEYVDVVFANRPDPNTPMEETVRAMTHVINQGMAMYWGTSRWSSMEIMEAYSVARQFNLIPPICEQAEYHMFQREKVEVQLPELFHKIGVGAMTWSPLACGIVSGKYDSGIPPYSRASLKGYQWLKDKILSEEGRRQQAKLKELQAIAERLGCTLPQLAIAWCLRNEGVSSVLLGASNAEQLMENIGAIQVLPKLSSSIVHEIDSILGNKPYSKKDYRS
Sequence of Alpha-2C adrenergic receptor (Homo sapiens) (P18825 whole entry, looked up): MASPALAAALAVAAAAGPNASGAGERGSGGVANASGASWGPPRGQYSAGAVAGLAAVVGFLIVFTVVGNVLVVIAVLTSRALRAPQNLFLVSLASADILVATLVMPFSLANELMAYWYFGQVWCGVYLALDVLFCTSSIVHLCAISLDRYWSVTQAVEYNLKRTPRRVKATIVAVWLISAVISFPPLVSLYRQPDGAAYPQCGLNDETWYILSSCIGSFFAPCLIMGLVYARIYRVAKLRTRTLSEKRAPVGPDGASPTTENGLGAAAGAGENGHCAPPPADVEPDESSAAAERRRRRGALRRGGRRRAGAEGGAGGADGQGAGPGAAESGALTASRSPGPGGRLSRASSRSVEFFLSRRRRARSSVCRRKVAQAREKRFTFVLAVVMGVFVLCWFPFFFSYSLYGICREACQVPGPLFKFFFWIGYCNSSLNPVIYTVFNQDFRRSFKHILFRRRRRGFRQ

| SMILES | cell count [1] | inhibition [1] | inhibition of aggregation [2] | nuclei count [2] | inhibition [3] | nuclei count [3] | fluorescence slope [4] | NADPH fluorescence slope [5] | slope [6] | inhibition [7] | inhibition [8] |
| --- | --- | --- | --- | --- | --- | --- | --- | --- | --- | --- | --- |
| COc1ccc(N2CCN(Cc3nc(-c4ccc(Cl)cc4Cl)no3)CC2)cc1 | 596 | -0.7% (inactive) | 4.9% (inactive) | 106% | -48.8% (inactive) | 122% | -0.421 (inactive) | -7.7e-05 (inactive) | 0.00526 (inactive) | 18.6% (inactive) | 22.1% (inactive) |
| O=C(CN1CCCC1)Nc1ccc(NC(=O)Nc2ccccc2)cc1 | 433 | -5.7% (inactive) | 8.5% (inactive) | 96.4% | -132% (inactive) | 215% | -0.433 (inactive) | 7.1e-05 (inactive) | 0.00831 (inactive) | -33.7% (inactive) | -54.6% (inactive) |
| O=C(Nc1ccc2c(c1)OCO2)c1ccc(CN2CCOCC2)cc1 | 361 | -5.1% (inactive) | -32% (inactive) | 110% | -117% (inactive) | 122% | -0.491 (inactive) | -3.3e-05 (inactive) | 0.00498 (inactive) | -25.7% (inactive) | -76.1% (inactive) |
| O=C(CCNC(=O)c1ccc(Br)o1)NC1CCCC1 | 507 | -18.2% (inactive) | 35.3% (inactive) | 77.7% | -29.9% (inactive) | 87.3% | -0.365 (inactive) | -5e-05 (inactive) | 0.00549 (inactive) | 14.4% (inactive) | 13.1% (inactive) |
| CC(=O)Nc1c(O)nc(SCC(=O)Nc2nnc(CC(C)C)s2)[nH]c1=O | 780 | -3.3% (inactive) | 0% (inactive) | 114% | -41% (inactive) | 104% | -0.541 (inactive) | 1.8e-05 (inactive) | 0.00412 (inactive) | -9.44% (inactive) | -13.3% (inactive) |
| Cc1cc(C(F)(F)F)nn1Cc1ccc(C(=O)NCc2ccco2)o1 | 597 | -2.1% (inactive) | 2% (inactive) | 106% | -36% (inactive) | 108% | -0.568 (inactive) | -2.7e-05 (inactive) | 0.00427 (inactive) | -1.39% (inactive) | -36.9% (inactive) |
| Cc1nc(C)c(C(=O)C2=C(O)C(=O)N(CCN3CCOCC3)C2c2ccco2)s1 (stereo not drawn) | 244 | -3.2% (inactive) | 0.6% (inactive) | 86.3% | -2.9% (inactive) | 104% | -0.388 (inactive) | -2.3e-06 (inactive) | 0.00517 (inactive) | 11% (inactive) | 6.93% (inactive) |
| CCOC(=O)C1CCCN(CCCc2ccccc2)C1 (stereo not drawn) | 361 | -17.4% (inactive) | -1.3% (inactive) | 118% | -32.5% (inactive) | 108% | -0.438 (inactive) | -2.5e-05 (inactive) | 0.00567 (inactive) | 6.58% (inactive) | 38% (inactive) |
| CCc1nc(C)c(C#N)c2cc(OC)c(OC)cc12 | 387 | -1.1% (inactive) | -2.1% (inactive) | 79.3% | -7.1% (inactive) | 97.7% | -0.446 (inactive) | -7.7e-05 (inactive) | 0.00607 (inactive) | 15.2% (inactive) | 21.3% (inactive) |
| O=C(c1ccc(CNS(=O)(=O)c2cccc(C(F)(F)F)c2)cc1)N1CCOCC1 | 237 | 11.8% (inactive) | -1.6% (inactive) | 80% | 14.7% (inactive) | 97.4% | -0.387 (inactive) | -3.8e-05 (inactive) | 0.00478 (inactive) | 14.8% (inactive) | 16.9% (inactive) |
| CCOC(=O)CN1C(=O)C2(OCCCO2)c2ccccc21 | 595 | -18.5% (inactive) | 3.3% (inactive) | 115% | -39.6% (inactive) | 96.5% | -0.454 (inactive) | -0.000151 (inactive) | 0.00617 (inactive) | 1.67% (inactive) | 18.4% (inactive) |
| COc1cc(C(=O)N2CCN(c3cc(Cl)ccc3Cl)CC2)cc(OC)c1OC | 630 | -6.1% (inactive) | 1% (inactive) | 34.1% | -62.3% (inactive) | 98.9% | -0.425 (inactive) | -7.3e-05 (inactive) | 0.00499 (inactive) | 12% (inactive) | 78.9% (active) |
| COc1ccc(S(=O)(=O)N2CN(Cc3ccco3)c3nc4ccccc4nc32)cc1 | 600 | -3.6% (inactive) | -1.4% (inactive) | 82.9% | -118% (inactive) | 134% | -0.605 (inactive) | -1.5e-05 (inactive) | 0.00619 (inactive) | 10.9% (inactive) | 20% (inactive) |

Reference: PubChem BioAssay
